Bioassay records from PubChem BioAssay.
UBC13 inh: blocks human UBC13 polyubiquitin chain formation; TR-FRET; 0.47% of 330,000 active; inhibition, % at 20 µM; P61088; AID 485273; in the data active = inhibition above about 45%, passing the limit was not always enough
NR3A LBD binder: modulates the human NR3A ligand-binding domain; NR3A LBD differential scanning fluorimetry, Tm shift; 0% = protein alone, 100% = glycine-bound protein; Tm shift relative to glycine control, % at 25 µM; 2.5% of 340,000 active;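 active = melting temperature shift of at least 10% of the positive control shift, at one fixed dose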
SUMO HTRF inh: blocks human SUMOylation mediated by UBC9 | HTRF SUMOylation assay, SAE1/SAE2 + UBC9, in vitro | inhibition, % at 35 µM | 0.36% of 290,000 active | AID 2006; in the data active = inhibition above about 50%, passing the limit was not always enough
sPLA2-III inh: Blocks human group III sPLA2 activity; QFRET BODIPY PC-A2 liposome hydrolysis, fluorescence; inhibition, % at 12.2 µM; 0.56% of 370,000 active;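 active = inhibition above mean plus 3 SD of compounds lying within the high and low control bounds, cut at about 19% in these data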;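 note: 0% = median of test compound wells and 100% = no enzyme DMSO wells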
Target sequence (Q9NZ20 whole entry, looked up): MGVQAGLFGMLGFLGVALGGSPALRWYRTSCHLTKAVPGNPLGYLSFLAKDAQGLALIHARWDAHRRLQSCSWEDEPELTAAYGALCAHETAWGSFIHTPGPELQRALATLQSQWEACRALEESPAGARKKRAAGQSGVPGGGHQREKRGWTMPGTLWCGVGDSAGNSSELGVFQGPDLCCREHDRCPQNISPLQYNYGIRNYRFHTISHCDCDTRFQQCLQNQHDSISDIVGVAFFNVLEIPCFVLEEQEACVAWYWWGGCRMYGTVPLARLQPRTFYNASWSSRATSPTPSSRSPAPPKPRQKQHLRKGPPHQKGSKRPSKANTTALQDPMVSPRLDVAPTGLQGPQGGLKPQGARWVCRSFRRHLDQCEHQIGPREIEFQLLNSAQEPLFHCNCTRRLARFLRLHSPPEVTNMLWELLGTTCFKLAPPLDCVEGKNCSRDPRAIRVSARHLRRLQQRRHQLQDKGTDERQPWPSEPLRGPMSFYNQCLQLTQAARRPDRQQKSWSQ
hGIII sPLA2 conf: human GIII-sPLA2 inhibition, confirmation | inhibition, % at 12.2 µM | recombinant hGIII-sPLA2, BODIPY PC-A2 QFRET fluorescence | shares compounds with sPLA2-III inh | 34% of 2,000 active | AID 743280;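 active = mean inhibition across triplicates above the hit cutoff set in the earlier primary screen, cut at about 19% in these data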;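 note: 0% = enzyme with DMSO and 100% = DMSO wells lacking enzyme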
535nm interf: counter-screen for HGIII-sPLA2 inhibitors: 535nm fluorescence interference. shares compounds with sPLA2-III inh. BODIPY FL product fluorescence interference, QFRET. inhibition, % at 12.2 µM. 8.5% of 2,000 active;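 active = average inhibition above the solvent-only control mean plus 3 SD, cut at about 6% in these data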;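 note: 0% = DMSO with substrate plus product and 100% = DMSO with substrate alone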
535nm interf DR: 535nm optical interference dose response, HGIII-sPLA2 counter-screen; shares compounds with sPLA2-III inh; BODIPY FL product fluorescence interference, cell-free; IC50, µM; 240 tested, under 10 active;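 active = IC50 at or below 10 µM; inactive = IC50 above 10 µM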
* = called active by the depositor; . = not tested or not shown. Compounds with a hit are over-represented: about 3.3% of the library has one in this group of screens.

SMILES	UBC13 inh	NR3A LBD binder	SUMO HTRF inh	sPLA2-III inh	hGIII sPLA2 conf	535nm interf	others
COc1ccccc1Cn1[nH]nnc1=S	1.6	2.0	-1.1	22.3*	13.3	-2.0
Cc1cc(C)n(CC(O)COc2ccccc2[N+](=O)[O-])n1 (stereo not given)	7.3	1.4	-5.4	21.7*	-5.5	-7.1
Cc1cccc(OCC(=O)Nc2sc3c(c2C#N)CCC3)c1	3.5	-8.6	10.0	22.6*	15.6	-6.6
Cc1ccc(CN2CCN(/N=C/c3ccc(N(C)C)cc3)CC2)cc1	3.3	2.9	3.1	21.5*	12.4	-4.3
Cc1ccccc1-c1ccc(C(=O)Nc2cccc(F)c2)o1	-10.0	-5.2	3.0	-11.8	.	.
COCCNc1nc(NCc2cnc(C)cn2)c2sccc2n1	.	.	.	21.7*	-2.1	-6.7
COC(=O)[C@H](CC(C)C)N(CCCc1cn(Cc2ccccc2)nn1)S(=O)(=O)c1ccc(F)cc1Br	.	.	.	-13.0	.	.
Cc1n[nH]c(C)c1S(=O)(=O)NCCc1ccccc1F	.	.	.	3.1	.	.
CCCCNCc1nc2ccccc2c(=O)[nH]1	9.4	-0.9	-1.1	26.9*	15.1	-2.0
CCOc1ccc(-n2c(COc3ccc(C)cc3)nnc2SCC(=O)c2ccc3ccccc3c2)cc1	.	.	.	-2.8	.	.
Cc1cc(C)c2c(c1)/C(=N/Nc1ccc(S(N)(=O)=O)cc1[N+](=O)[O-])CCC2	-65.3	0.2	16.5	19.6*	8.7	7.5*
Cc1[nH]c2ccccc2c1/C=C(\C#N)C(=O)NCc1ccccc1	-1.0	-9.0	28.9	2.9	.	.
CCOC(=O)c1sc(=S)n(-c2ccc(OC)cc2)c1N	-10.3	-0.3	-1.2	24.9*	14.6	-1.0
COc1ccccc1NC(=O)c1ccc(SCC(=O)NCc2ccccc2Cl)c([N+](=O)[O-])c1	-16.2	-0.9	28.5	21.0*	7.6	-2.2
O=C(Nc1cccc(C(F)(F)F)c1)OC1CCC12CCC(c1ccccc1)CC2 (stereo not given)	.	.	.	11.1	.	.
COc1ccc(C2C(C(=O)N3CCN(c4ccccc4C)CC3)CC(=O)N2c2ccc(OC)cc2)cc1 (stereo not given)	.	.	.	-4.0	.	.
COc1ccc(C)cc1NC(=O)CCCN1C(=S)NC(C)(C)CC1C (stereo not given)	-11.7	-1.5	0.5	23.6*	8.7	-3.3
CC(C)C1Nc2c(O)cc(Cl)c([N+](=O)[O-])c2C2C=CCC21 (stereo not given)	.	1.1	31.4	19.5*	13.4	10.4*
COc1ccc(/C=C/C(=O)Nc2nc(C)c(C(=O)N(C)C)s2)cc1	-18.0	-2.5	16.8	-8.6	.	.
CNC(=S)NNC(=O)Cc1ccc(O)cc1	5.0	-0.3	3.5	25.8*	5.6	-2.9
CC(=O)c1cc(-c2ccc(-c3cc(C(=O)O)c4ccccc4n3)cc2)c(=O)n2c1CCC2	.	.	.	14.5	.	.
Cc1ccc(NC(=O)C2CCCN2S(=O)(=O)c2cccnc2)c(C)c1 (stereo not given)	.	.	.	7.7	.	.
COC(=O)C[C@H]1CC[C@@H]2[C@H](COc3ccc(NS(C)(=O)=O)cc3C(=O)N2C)O1	.	.	.	5.2	.	.
CC(C)Sc1cc(N2CCCC2)nc(-c2ccccc2Cl)n1	-13.3	3.5	-2.6	22.4*	2.7	-7.2
COC(=O)Cn1c2ccccc2c(=O)n1C(C)CBr (stereo not given)	.	.	.	7.2	.	.
SMILES	UBC13 inh	NR3A LBD binder	SUMO HTRF inh	sPLA2-III inh	hGIII sPLA2 conf	535nm interf	others
C[C@@H]1CCCCO[C@@H](CN(C)Cc2ccccc2)[C@@H](C)CN([C@H](C)CO)C(=O)c2cc(N(C)C)ccc2O1	.	.	.	23.6*	10.2	-18.3
Cc1cccc(-n2cnc(C(=O)NNC(=S)Nc3ccc(Cl)cc3)c2)n1	6.0	-2.1	-101.6	33.6*	59.0*	7.9*
CCCCOc1cccc(C(=O)NCCc2ccccc2-c2ccccc2CCC(=O)NCc2ccccc2)c1	.	.	.	8.2	.	.
CCOc1ccc(-n2c(=S)sc3c(=O)n(-c4ccccc4)c(SC)nc32)cc1	-1.5	0.6	5.9	2.9	.	.
O=C(NNC(=O)C1CCN(S(=O)(=O)c2ccc(Cl)cc2)CC1)c1ccccc1O	2.8	4.9	.	20.6*	3.7	-5.1
CC1CCCC(C)N1NC(=S)Nc1ccc(OC(F)F)cc1 (stereo not given)	10.1	-1.5	-22.4	19.4*	20.0*	-6.5
COC(=O)C1CCCN(C(=O)C(Cc2ccc3c(c2)OCO3)NC(C)=O)C1 (stereo not given)	.	.	.	3.0	.	.
COc1cc(CNc2ccc3[nH]c(=O)[nH]c3c2)ccc1OCc1ccccc1F	1.8	0.0	19.7	23.6*	24.1*	-1.4
CC(C)C[C@@H](CN1CCC[C@@H]1CN1C(=O)C(=O)NC[C@@H]1Cc1ccccc1)N1C[C@H](Cc2ccccc2)N(CC2CCCCCC2)C(=O)C1=O	.	-0.1	.	3.2	.	.
COc1ccc(CN2C(NC(=O)OCc3ccccc3)=NC3=CC(C)(C)n4c(=O)n(-c5ccccc5)c(=O)n4C32)c(OC)c1 (stereo not given)	.	.	.	3.3	.	.
